The source of these data is PubChem BioAssay (NCI).

About 83,000 compounds went through this panel and 20% of them were active in at least one assay; those are over-represented in the sample as a whole.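 A percent growth of 40 corresponds to 60% growth inhibition; 0 means no net growth; -100 means all cells died. Active threshold: below 10.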 A number with no mark means an inactive call. Calls of active or inactive are those of the source.

This assay relates to SN12C renal. In words: NCI-60 one-dose screen, 48 h (100 = growth as untreated, 0 = no growth, -100 = all killed). The note with it: 10 µM unless noted.
As to `COc1cc2c(-c3nc4cc(Cl)c(F)cc4s3)cc(=O)oc2c(C)c1OC`, the growth is -73.8% (active). As for `Cc1ccc2c(c1)O/C(=C\c1ccc([N+](=O)[O-])o1)C2=O`, the growth is 34.7%.

In the case of `O=C(/C(=C/c1cccc([N+](=O)[O-])c1)c1ccccc1)c1ccccc1`, the growth was 35.6%. Take `CC1(C)OC(=O)C(=Cc2ccccc2Br)C(=O)O1`: the growth is 96.6%. For the compound `COc1cc(/C=C/C(=O)Nc2ccc3c(c2)/C(=C\c2cccn2C)C(=O)N3)cc(OC)c1OC`, the growth was 41.2%. Next, `O=C(Nc1nc(-c2ccc(Cl)cc2)cs1)c1cc(O)c(O)c(O)c1`: 22.6%; `CCCCCCOc1ccc(/C=N/NC(N)=S)cc1`: 22.2%; `COc1ccc(-c2csc(NC(=O)c3cc(OC)c(OC)c(OC)c3)n2)cc1`: 98.7%. For the compound `O=C(O)c1ccc(NC(=O)c2ccc(Nc3ccnc(C(F)(F)F)c3)cc2)cc1`, the growth was 104%. Regarding `COc1cc(/C=C2\CCC/C(=C\c3ccc(OCC4CO4)c(OC)c3)C2=O)ccc1OCC1CO1` (centres undefined), the growth was 23.8%. In the case of `COc1cc(/C=C/C(=O)c2c(-c3ccc(Cl)cc3)nc3sc(C)nn23)cc(OC)c1OC`, the growth was 78.3%. For `C=C1c2c(C)nn(-c3ccc(C#CCOC4OC(CO)C(O)C(O)C4O)cc3)c2N(C)C23C[C@H]1C1(C)c4c(C)nn(-c5ccc(C#CCOC6OC(CO)C(O)C(O)C6O)cc5)c4N(C)C(C)(C[C@H]12)C3` (some centres undefined), the growth was 8.29% (active).

As to `O=C(/C(=C/c1ccc([N+](=O)[O-])cc1)c1ccccc1)c1ccccc1`, the growth was 35.1%. Regarding `COc1cc(/C=C/C(=O)c2c(-c3ccc(F)cc3)nc3sc(C)nn23)cc(OC)c1OC`, the growth is 35.9%.

Turning to `CCOc1nc(-c2ccccc2)cc2c(O)c(C(=O)n3nc(C)cc3C)[nH]c(=O)c12`, the growth was 101%.

Take `COc1ccc(/C=C(\C#N)c2ccccc2)cc1`: the growth is 86.6%.

On to `O=C(Nc1nc(-c2ccccc2)cs1)c1cc(O)c(O)c(O)c1`, for which the growth is 50.5%. With `Cc1cc2c(C#N)n3c(c2cc1C)C(=O)C(c1ccccc1)Oc1ccccc1-3` (centres undefined), the growth was 27.8%. With `COc1cc2c(C#N)n3c(c2cc1OC)C(=O)C(c1ccccc1)Oc1ccccc1-3` (centres undefined), the growth is 37.2%. Turning to `c1cnc2n[nH]c(Nc3ncnc4c3sc3ncccc34)c2c1`, the growth was 99.7%.

On to `CCN1C(=O)c2ccc3c4c(ccc(c24)C1=O)C(=O)N(CCCNCc1ccccc1OC)C3=O`, for which the growth is -91.6% (active). For the compound `O=C(/C=C/c1ccc(Cl)cc1)c1ccccc1`, the growth is 98%.

With `CCOC(=O)c1c(NC(=O)C2CCCCC2C(=O)O)sc2c1CCCC2` (centres undefined), the growth was 104%.

As to `CN(C(=O)c1ccccc1)N(C)C(=O)c1ccccc1`, the growth was 105%. For the compound `CCN(CC)c1ccc(C(O)C2=CC(=O)c3ccccc3C2=O)cc1` (centres undefined), the growth is -28.1% (active). Consider `N#Cc1c2ccccc2c2n1-c1ccccc1OC(c1ccccc1)C2=O` (centres undefined), for which the growth is 15.4%.

Turning to `O=C(OCCBr)c1ccc(Cl)c([N+](=O)[O-])c1`, the growth is 102%.

For `O=C1NCN(c2ccccc2)C12CCN(CCCC(c1ccc(F)cc1)c1ccc(F)cc1)CC2`, the growth was 60.5%. Next, `COc1ccc(-c2csc(NC(=O)c3cc(O)c(O)c(O)c3)n2)cc1`: 64.8%.
